# Measurements as given in PubChem BioAssay (NCI).
# The panel holds about 79,000 compounds, 15% with a hit somewhere; the sample as a whole holds those more often. Unmarked numbers belong to inactive results. The source made the active and inactive calls. Cut-off read from the data, not from the text of the source: active = growth inhibition above about 70%; inactive = the rest.
# Tests used:
# [1] = NCI Yeast Anticancer Drug Screen. Data for the rad52 strain (AID 147);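 note: 0% = growth of vehicle-treated control cultures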; conditions: S. cerevisiae rad52 mutant growth inhibition, active compounds read high
# Procedure, shortened: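 Screen used a yeast mutant impaired in DNA repair. After compound exposure, growth was measured. Values reflect inhibition compared with vehicle-treated cells.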
# [2] = NCI Yeast Anticancer Drug Screen. Data for the wt1 strain (AID 149);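 note: 0% = growth of vehicle-treated wt1 cultures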; conditions: S. cerevisiae wt1 strain (SPY 50644) growth inhibition, active compounds read high
# Procedure, shortened: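 Readout: yeast growth inhibition, normalised to vehicle controls, in the wt1 strain exposed to test compounds.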
# [3] = NCI Yeast Anticancer Drug Screen. Data for the rad50EPP+ strain (AID 151);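 note: 0% = growth of vehicle-treated control cultures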; conditions: S. cerevisiae rad50 mutant strain, active compounds read high
# Procedure, shortened: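 Exposing the rad50EPP+ strain to each compound, growth was compared with vehicle-only cultures to give inhibition.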
# [4] = NCI Yeast Anticancer Drug Screen. Data for the mgt1 strain (AID 153); conditions: S. cerevisiae mgt1 mutant growth inhibition, active compounds read high
# Procedure, shortened: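 Genetically defined yeast (mgt1) treated with compound; inhibition of growth expressed against vehicle-treated controls.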
# [5] = NCI Yeast Anticancer Drug Screen. Data for the rad50 strain (AID 155);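 note: 0% = growth of vehicle-only cultures of the same strain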; conditions: S. cerevisiae rad50 strain growth inhibition, active compounds read high
# Procedure, shortened: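 Compounds were tested on a yeast strain with an engineered DNA damage repair alteration; the reported value is growth inhibition normalised to vehicle treatment.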
# [6] = NCI Yeast Anticancer Drug Screen. Data for the mec2-1 strain (AID 157); conditions: S. cerevisiae mec2-1 strain, active compounds read high
# Procedure, shortened: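 Readout is yeast growth inhibition, normalised to vehicle-treated controls, in the mec2-1 strain exposed to compound.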
# [7] = NCI Yeast Anticancer Drug Screen. Data for the rad14 strain (AID 159);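 note: 0% = growth of vehicle-treated control cultures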; conditions: S. cerevisiae rad14 strain growth inhibition, active compounds read high
# Procedure, shortened: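 Compound-treated yeast with a defined DNA-repair lesion; growth inhibition normalised to vehicle-treated cultures.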
# [8] = NCI Yeast Anticancer Drug Screen. Data for the sgs1 mgt1 strain (AID 161);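 note: 0% = growth of cultures given vehicle only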; conditions: S. cerevisiae sgs1 mgt1 strain, active compounds read high
# Procedure, shortened: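 Yeast cells carrying a defined DNA-repair defect were exposed to test compounds. Growth inhibition was measured relative to vehicle-treated controls.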
# [9] = NCI Yeast Anticancer Drug Screen. Data for the CLN2oe strain (AID 163);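 note: 0% = growth of vehicle-only control cultures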; conditions: S. cerevisiae CLN2oe strain, active compounds read high
# Procedure, shortened: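 Values reflect how much compound exposure reduced yeast growth, referenced to vehicle-exposed cells. Assay organism is a strain with a defined genetic change affecting cell-cycle control.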
# [10] = NCI Yeast Anticancer Drug Screen. Data for the cln2 rad14 strain (AID 165);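 note: 0% = growth equal to vehicle treated cultures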; conditions: S. cerevisiae cln2 rad14 strain, active compounds read high
# Procedure, shortened: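 Relative to vehicle controls, growth inhibition of compound-treated cln2 rad14 yeast was recorded.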
# [11] = NCI Yeast Anticancer Drug Screen. Data for the bub3 strain (AID 167); conditions: S. cerevisiae bub3 mutant strain, active compounds read high
# Procedure, shortened: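 Growth of a checkpoint-deficient yeast mutant is measured after compound exposure. Values represent inhibition relative to vehicle.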
# [12] = NCI Yeast Anticancer Drug Screen. Data for the wt2 strain (AID 169);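 note: 0% = growth of vehicle-treated yeast cultures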; conditions: S. cerevisiae wt2 strain growth inhibition, active compounds read high
# Procedure, shortened: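 Values express reduction in yeast growth under compound treatment, referenced to vehicle-treated cells.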
# [13] = NCI Yeast Anticancer Drug Screen. Data for the mlh1 strain (AID 171);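 note: 0% = growth of vehicle-treated control cultures of the same strain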; conditions: S. cerevisiae mlh1 strain growth inhibition, active compounds read high
# Procedure, shortened: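 Steps: expose the defined-mutant yeast strain to compound; expose a parallel culture to vehicle; measure growth; express compound effect as inhibition relative to the vehicle culture.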
# [14] = NCI Yeast Anticancer Drug Screen. Data for the sgs1 strain (AID 173);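 note: 0% = growth of vehicle-only control cultures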; conditions: S. cerevisiae sgs1 mutant, active compounds read high
# Procedure, shortened: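 Treat defined-mutant yeast with compound; measure growth; calculate inhibition relative to vehicle-treated cells.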
# [15] = NCI Yeast Anticancer Drug Screen. Data for the mlh1 rad18 strain (AID 175); conditions: S. cerevisiae mlh1 rad18 strain growth inhibition, active compounds read high
# Procedure, shortened: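 Test agents were incubated with a yeast strain of defined genotype (DNA damage repair defect). Inhibition of growth was derived by comparison with vehicle-exposed cultures.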
# [16] = NCI Yeast Anticancer Drug Screen. Data for the rad18 strain (AID 177); conditions: S. cerevisiae rad18 mutant growth inhibition, active compounds read high
# Procedure, shortened: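 A genetically defined yeast mutant impaired in DNA damage repair was treated with test compounds, then its growth was measured against cultures receiving vehicle alone.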
# [17] = at 5.0 µM (retest, dose inferred, filed as 0.5)
# [18] = at 50.0 µM (retest, dose inferred, filed as 5.0)
smiles,measurement,setting,value
OC1(c2ccccc2)CSC2=Nc3ccccc3C3CCN1N23 (stereo unspecified),growth inhibition,[1]; at 1.2 µM,-41%
same,growth inhibition,[1]; at 3.7 µM,-50%
same,growth inhibition,[1]; at 11.0 µM,-45%
same,growth inhibition,[1]; at 33.0 µM,-29%
same,growth inhibition,[1]; at 100.0 µM,91% (active)
same,growth inhibition,[2]; at 1.2 µM,-82%
same,growth inhibition,[2]; at 3.7 µM,-83%
same,growth inhibition,[2]; at 11.0 µM,-89%
same,growth inhibition,[2]; at 33.0 µM,-33%
same,growth inhibition,[2]; at 100.0 µM,95% (active)
same,growth inhibition,[3]; at 1.2 µM,-29%
same,growth inhibition,[3]; at 3.7 µM,-40%
same,growth inhibition,[3]; at 11.0 µM,-47%
same,growth inhibition,[3]; at 33.0 µM,-22%
same,growth inhibition,[3]; at 100.0 µM,66%
same,growth inhibition,[4]; at 1.2 µM,-45%
same,growth inhibition,[4]; at 3.7 µM,-43%
same,growth inhibition,[4]; at 11.0 µM,-38%
same,growth inhibition,[4]; at 33.0 µM,57%
same,growth inhibition,[4]; at 100.0 µM,94% (active)
same,growth inhibition,[5]; at 1.2 µM,-66%
same,growth inhibition,[5]; at 3.7 µM,-75%
same,growth inhibition,[5]; [17],24%
same,growth inhibition,[5]; at 11.0 µM,-61%
same,growth inhibition,[5]; at 33.0 µM,-20%
same,growth inhibition,[5]; [18],47%
same,growth inhibition,[5]; at 50.0 µM,51.5%
same,growth inhibition,[5]; at 100.0 µM,92% (active)
same,growth inhibition,[6]; at 1.2 µM,-86%
same,growth inhibition,[6]; at 3.7 µM,-71%
same,growth inhibition,[6]; [17],12%
same,growth inhibition,[6]; at 11.0 µM,-91%
same,growth inhibition,[6]; at 33.0 µM,-21%
same,growth inhibition,[6]; [18],40%
same,growth inhibition,[6]; at 50.0 µM,43.7%
same,growth inhibition,[6]; at 100.0 µM,93% (active)
same,growth inhibition,[7]; at 1.2 µM,-51%
same,growth inhibition,[7]; at 3.7 µM,-32%
same,growth inhibition,[7]; at 11.0 µM,-36%
same,growth inhibition,[7]; at 33.0 µM,13%
same,growth inhibition,[7]; at 100.0 µM,94% (active)
same,growth inhibition,[8]; [17],27%
same,growth inhibition,[8]; [18],51%
same,growth inhibition,[8]; at 50.0 µM,80.2% (active)
same,growth inhibition,[9]; at 1.2 µM,-23%
same,growth inhibition,[9]; at 3.7 µM,-16%
same,growth inhibition,[9]; at 11.0 µM,-46%
same,growth inhibition,[9]; at 33.0 µM,2%
same,growth inhibition,[9]; at 100.0 µM,93% (active)
same,growth inhibition,[10]; [17],25%
same,growth inhibition,[10]; [18],40%
same,growth inhibition,[10]; at 50.0 µM,16.4%
same,growth inhibition,[11]; at 1.2 µM,-56%
same,growth inhibition,[11]; at 3.7 µM,-54%
same,growth inhibition,[11]; [17],19%
same,growth inhibition,[11]; at 11.0 µM,-43%
same,growth inhibition,[11]; at 33.0 µM,58%
same,growth inhibition,[11]; [18],11%
same,growth inhibition,[11]; at 50.0 µM,73.7% (active)
same,growth inhibition,[11]; at 100.0 µM,91% (active)
same,growth inhibition,[12]; at 1.2 µM,-47%
same,growth inhibition,[12]; at 3.7 µM,-39%
same,growth inhibition,[12]; at 11.0 µM,-34%
same,growth inhibition,[12]; at 33.0 µM,-1%
same,growth inhibition,[12]; at 100.0 µM,94% (active)
same,growth inhibition,[13]; at 1.2 µM,-81%
same,growth inhibition,[13]; at 3.7 µM,-100%
same,growth inhibition,[13]; at 11.0 µM,-63%
same,growth inhibition,[13]; at 33.0 µM,58%
same,growth inhibition,[13]; at 100.0 µM,93% (active)
same,growth inhibition,[14]; at 1.2 µM,-23%
same,growth inhibition,[14]; at 3.7 µM,-55%
same,growth inhibition,[14]; at 11.0 µM,-42%
same,growth inhibition,[14]; at 33.0 µM,18%
same,growth inhibition,[14]; at 100.0 µM,94% (active)
same,growth inhibition,[15]; [17],23%
same,growth inhibition,[15]; [18],78% (active)
same,growth inhibition,[15]; at 50.0 µM,80.7% (active)
same,growth inhibition,[16]; at 1.2 µM,-65%
same,growth inhibition,[16]; at 3.7 µM,-55%
same,growth inhibition,[16]; at 11.0 µM,-70%
same,growth inhibition,[16]; at 33.0 µM,-21%
same,growth inhibition,[16]; at 100.0 µM,92% (active)
CCOC(=O)c1cnc2cc(C(F)(F)F)ccc2c1N=[N+]=[N-],growth inhibition,[1]; at 1.2 µM,12%
same,growth inhibition,[1]; at 3.7 µM,13%
same,growth inhibition,[1]; at 11.0 µM,23%
same,growth inhibition,[1]; at 33.0 µM,48%
same,growth inhibition,[1]; at 100.0 µM,85% (active)
same,growth inhibition,[2]; at 1.2 µM,3%
same,growth inhibition,[2]; at 3.7 µM,4%
same,growth inhibition,[2]; at 11.0 µM,8%
same,growth inhibition,[2]; at 33.0 µM,37%
same,growth inhibition,[2]; at 100.0 µM,87% (active)
same,growth inhibition,[3]; at 1.2 µM,6%
same,growth inhibition,[3]; at 3.7 µM,13%
same,growth inhibition,[3]; at 11.0 µM,26%
same,growth inhibition,[3]; at 33.0 µM,54%
same,growth inhibition,[3]; at 100.0 µM,82% (active)
same,growth inhibition,[4]; at 1.2 µM,4%
same,growth inhibition,[4]; at 3.7 µM,6%
same,growth inhibition,[4]; at 11.0 µM,22%
same,growth inhibition,[4]; at 33.0 µM,66%
same,growth inhibition,[4]; at 100.0 µM,92% (active)
same,growth inhibition,[5]; at 1.2 µM,8%
same,growth inhibition,[5]; at 3.7 µM,25%
same,growth inhibition,[5]; [17],7%
same,growth inhibition,[5]; at 11.0 µM,23%
same,growth inhibition,[5]; at 33.0 µM,50%
same,growth inhibition,[5]; [18],20%
same,growth inhibition,[5]; at 50.0 µM,44.4%
same,growth inhibition,[5]; at 100.0 µM,83% (active)
same,growth inhibition,[6]; at 1.2 µM,14%
same,growth inhibition,[6]; at 3.7 µM,12%
same,growth inhibition,[6]; [17],-3%
same,growth inhibition,[6]; at 11.0 µM,22%
same,growth inhibition,[6]; at 33.0 µM,56%
same,growth inhibition,[6]; [18],4%
same,growth inhibition,[6]; at 50.0 µM,20.2%
same,growth inhibition,[6]; at 100.0 µM,90% (active)
same,growth inhibition,[7]; at 1.2 µM,7%
same,growth inhibition,[7]; at 3.7 µM,3%
same,growth inhibition,[7]; at 11.0 µM,12%
same,growth inhibition,[7]; at 33.0 µM,49%
same,growth inhibition,[7]; at 100.0 µM,93% (active)
same,growth inhibition,[8]; [17],-1%
same,growth inhibition,[8]; [18],-3%
same,growth inhibition,[8]; at 50.0 µM,43.4%
same,growth inhibition,[9]; at 1.2 µM,11%
same,growth inhibition,[9]; at 3.7 µM,12%
same,growth inhibition,[9]; at 11.0 µM,18%
same,growth inhibition,[9]; at 33.0 µM,64%
same,growth inhibition,[9]; at 100.0 µM,87% (active)
same,growth inhibition,[10]; [17],-4%
same,growth inhibition,[10]; [18],1%
same,growth inhibition,[10]; at 50.0 µM,25.1%
same,growth inhibition,[11]; at 1.2 µM,11%
same,growth inhibition,[11]; at 3.7 µM,7%
same,growth inhibition,[11]; [17],-17%
same,growth inhibition,[11]; at 11.0 µM,14%
same,growth inhibition,[11]; at 33.0 µM,46%
same,growth inhibition,[11]; [18],48%
same,growth inhibition,[11]; at 50.0 µM,-3.4%
same,growth inhibition,[11]; at 100.0 µM,74% (active)
same,growth inhibition,[12]; at 1.2 µM,2%
same,growth inhibition,[12]; at 3.7 µM,2%
same,growth inhibition,[12]; at 11.0 µM,14%
same,growth inhibition,[12]; at 33.0 µM,59%
same,growth inhibition,[12]; at 100.0 µM,93% (active)
same,growth inhibition,[13]; at 1.2 µM,7%
same,growth inhibition,[13]; at 3.7 µM,6%
same,growth inhibition,[13]; at 11.0 µM,15%
same,growth inhibition,[13]; at 33.0 µM,51%
same,growth inhibition,[13]; at 100.0 µM,87% (active)
same,growth inhibition,[14]; at 1.2 µM,10%
same,growth inhibition,[14]; at 3.7 µM,12%
same,growth inhibition,[14]; at 11.0 µM,25%
same,growth inhibition,[14]; at 33.0 µM,75% (active)
same,growth inhibition,[14]; at 100.0 µM,94% (active)
same,growth inhibition,[15]; [17],-4%
same,growth inhibition,[15]; [18],12%
same,growth inhibition,[15]; at 50.0 µM,59.9%
same,growth inhibition,[16]; at 1.2 µM,15%
same,growth inhibition,[16]; at 3.7 µM,22%
same,growth inhibition,[16]; at 11.0 µM,33%
same,growth inhibition,[16]; at 33.0 µM,58%
same,growth inhibition,[16]; at 100.0 µM,88% (active)
